Reference: PMC4336329 (PLoS ONE, 2015)
About 14,000 (4.5%) of roughly 310,000 compounds showed an effect of 50% or more. The effect is printed as a negative number. The list comes from a sample in which strong results are over-represented; it also holds similar structures and randomly drawn compounds.

Molecular target: human ether-à-go-go-related gene (hERG) potassium channel (human, UniProt Q12809)
Test: primary screen, population patch clamp on CHO cells stably expressing hERG; higher = less effect of the substance
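Note: peak tail current of the secondary pulse compared with the same well before compound.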

Chain of human ether-à-go-go-related gene (hERG) potassium channel (Q12809 whole entry, looked up): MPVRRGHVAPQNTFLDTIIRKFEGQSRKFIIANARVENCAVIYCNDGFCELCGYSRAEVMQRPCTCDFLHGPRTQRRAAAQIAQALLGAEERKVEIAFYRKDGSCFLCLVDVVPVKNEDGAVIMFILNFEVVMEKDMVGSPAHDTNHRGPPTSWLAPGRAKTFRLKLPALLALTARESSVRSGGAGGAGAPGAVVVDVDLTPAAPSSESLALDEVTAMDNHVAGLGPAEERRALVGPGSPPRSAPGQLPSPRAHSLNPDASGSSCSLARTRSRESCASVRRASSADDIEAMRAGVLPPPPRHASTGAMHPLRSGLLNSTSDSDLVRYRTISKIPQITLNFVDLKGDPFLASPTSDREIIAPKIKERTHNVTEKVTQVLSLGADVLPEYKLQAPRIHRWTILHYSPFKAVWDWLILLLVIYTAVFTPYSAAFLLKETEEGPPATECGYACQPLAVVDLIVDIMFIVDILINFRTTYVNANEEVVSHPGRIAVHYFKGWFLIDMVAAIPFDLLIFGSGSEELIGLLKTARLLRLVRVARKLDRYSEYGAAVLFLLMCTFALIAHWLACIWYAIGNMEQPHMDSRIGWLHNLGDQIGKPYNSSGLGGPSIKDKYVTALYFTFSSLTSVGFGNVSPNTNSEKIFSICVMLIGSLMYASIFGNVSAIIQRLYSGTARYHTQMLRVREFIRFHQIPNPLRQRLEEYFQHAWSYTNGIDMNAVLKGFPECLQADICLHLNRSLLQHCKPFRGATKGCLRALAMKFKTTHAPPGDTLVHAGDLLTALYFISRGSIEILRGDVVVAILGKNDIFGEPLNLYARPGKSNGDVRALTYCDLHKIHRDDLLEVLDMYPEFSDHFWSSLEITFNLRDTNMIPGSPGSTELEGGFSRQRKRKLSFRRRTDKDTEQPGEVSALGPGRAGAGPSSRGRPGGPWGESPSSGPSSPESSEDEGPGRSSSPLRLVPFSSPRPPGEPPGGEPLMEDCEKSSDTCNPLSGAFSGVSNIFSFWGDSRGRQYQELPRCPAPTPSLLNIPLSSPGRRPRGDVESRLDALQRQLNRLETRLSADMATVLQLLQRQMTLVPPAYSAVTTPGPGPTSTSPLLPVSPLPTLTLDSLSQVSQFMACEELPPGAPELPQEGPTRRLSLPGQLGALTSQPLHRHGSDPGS

SMILES | hERG current change (%, negative = inhibition) at 10uM [%]
Cn1c(=O)c(C(=O)COC(=O)c2cc(C3CC3)nc3ccccc23)c(N)n(Cc2ccccc2)c1=O | 13.8
COCCN(CC1CCCN(C2Cc3ccccc3C2)C1)C(=O)CCC(N)=O (stereo not drawn) | -75.1
O=C(NC1CC1)C1=C[C@H](c2ccc(Br)cc2)C[C@H](OCc2ccc(CO)cc2)O1 | -71.1
Cl.OC(COc1ccc(OCC(O)CN2CCCCCC2)cc1)CN1CCCCCC1 (stereo not drawn) | 9.75
O=C(NCCSCc1c(F)cccc1Cl)c1ccc(CN2CCOCC2)cc1 | -26.9
CCSc1ccccc1C(=O)NCCCn1ccnc1 | 10.2
COc1cccc(CSc2nnnn2-c2ccc(O)cc2)c1 | -18.5
COc1ccc(NC(=O)COc2coc(CN3c4ccccc4CC3C)cc2=O)cc1 (stereo not drawn) | 5.06
Cc1onc(-c2ccccc2)c1C(=O)NC(C)C1CCCO1 (stereo not drawn) | 10.5
O=C(CCCn1ncn2c(cc3occc32)c1=O)NCc1cccc(Cl)c1 | -61.3
COc1ccc(S(=O)(=O)N(CC(=O)NCc2ccncc2)c2ccc(C)cc2)cc1OC | -6.77
COc1ccc(CN2C(=O)[C@H]3Cc4c([nH]c5ccccc45)C(C)(C)N3C2=O)cc1 | 7
Oc1ccccc1C(=S)N1CCN(C(=S)c2ccccc2O)CC1 | 18.4
COc1ccc(CN(C(=O)c2cnccn2)C(C(=O)NC(C)(C)C)c2cc(OC)c(OC)c(OC)c2)cc1 (stereo not drawn) | 1.58
COc1ccc(NC(=S)N2CCC(NC(=O)c3cccc(F)c3)CC2)cc1 | -16.7
COc1ccc(-c2cc(C(=O)N(C)CCc3ccc(OC)c(OC)c3)c3ccccc3n2)cc1 | -29.4
Cc1ccc(NCc2ccco2)cc1C.O=C(O)C(=O)O | 1.93
Cc1nn2c(N3CCCC3)cc(C(C)C)nc2c1-c1ccccc1 | 3.92
Oc1sc(C=Nc2ccccc2)c2ccccc12 | 7.99
CCOC(=O)C1=CC[C@H]2c3c(c4ccccc4n3C)C[C@H]1N2C | 3.88
O=C(N/N=C/c1cccnc1)c1cccc(Br)c1 | 10.4
COc1ccc(OC)c(NC(=O)c2ccccc2N(C)S(=O)(=O)c2ccc(C)cc2)c1 | -9.39

SMILES | hERG current change (%, negative = inhibition) at 10uM [%]
O=C(N/N=C/c1cccc(Br)c1)c1ccc(Cn2cc(Br)cn2)o1 | -40.9
O=C(CN1C(=O)C2CC=CCC2C1=O)Nc1ccccc1N1CCCC1 (stereo not drawn) | 6.41
COc1ccccc1NC(=O)CSc1nc2sc(C)c(C)c2c(=O)n1C | 6.42
COc1ccccc1C(=O)NCCC(=O)N(Cc1ccco1)Cc1cccs1 | -21.3
C(=N\Nc1nc(N2CCCC2)nc(N2CCCC2)n1)/c1ccncc1 | 2.85
O=C(NCCCN1CCN(Cc2ccccc2)CC1)C1CCN(c2nnc(-n3cccc3)s2)CC1 | -48.5
O=C1c2ccccc2C(=O)N1CCc1nc(-c2cccnc2)no1 | -12.2
CN1CCN(/N=C/c2ccc(-c3ccc([N+](=O)[O-])cc3Cl)o2)CC1 | -46.2
CCC(=NCCCN1CCOCC1)c1c(O)n(-c2ccccc2C)c(=O)[nH]c1=O | 8.28
CC(C)(C)CN1CCN(Cc2cc3ccccc3[nH]2)CC1CCO (stereo not drawn) | -8.03
O=C(NCCCNC(=O)c1ccc(-c2cccc(Cl)c2)o1)c1cnccn1 | -31.8
COc1ccc(C(CNC(=O)c2ccco2)N2CCCCC2)cc1 (stereo not drawn) | -5.74
Cc1ccc(C(=O)N2CCCC(C(=O)Nc3cccc(-c4ccc(F)cc4)c3)C2)cn1 (stereo not drawn) | -29.1
Cc1ccc(C)c(N2CCN(C(=O)Nc3ccc4c(c3)N(C)C(=O)CS4)CC2)c1 | -21.8
CCCCCn1c(-c2ccco2)nc2nc3ccccc3nc21 | -67.5
Cc1c(C(=O)N2CCCC2)nnn1-c1nonc1N | 8.67
O=S(=O)(Nc1ccc(-c2nnc(SCc3ccc(Cl)cc3)o2)cc1)c1ccccc1 | 17.8
CCOC(=O)C1CCCN(C(=O)c2sc3nc(-c4ccccc4)cn3c2C)C1 (stereo not drawn) | -59.8
COc1ccc(N2CC(C(=O)Nc3ccc(S(=O)(=O)N4CCOCC4)cc3)CC2=O)cc1 (stereo not drawn) | 13.4
COc1cccc(NC(=O)NNS(=O)(=O)c2ccc(OC)cc2OC)c1 | -3
CC1(C)CC(=O)c2c(O)cc(OCc3ccc([N+](=O)[O-])cc3)cc2O1 | 15.1
O=C(COC(=O)c1ccccc1O)Nc1ccc(S(=O)(=O)N2CCCCC2)cc1 | 3.29

SMILES | hERG current change (%, negative = inhibition) at 10uM [%]
COc1ccc(C(=O)N2CCC(n3c(C)nc4cc(F)ccc43)CC2)cc1OC | -69
Cn1c(O)c(N=Nc2nc(-c3ccccc3)cs2)c2ccccc21 | -6.78
O=C(NCc1ccco1)/C(=C/c1cccc([N+](=O)[O-])c1)NC(=O)c1ccco1 | -56.8
COc1cc(OC)c(OC)cc1CN1CCN(C(=O)COc2ccc3ccccc3c2)CC1.O=C(O)C(=O)O | -36.4
O=C(NC(=S)Nc1ccccc1N1CCOCC1)c1ccco1 | 9.73
O=C(/C=C/c1ccccc1)NCC1(c2ccccc2)CCOCC1 | -9.11
CC(C)CN(CCNC(=O)CC1Oc2ccccc2NC1=O)CC(C)C (stereo not drawn) | -27.7
Cc1cc(NC(=S)NC(=O)c2ccco2)c2ccccc2n1 | -1.51
CN1CCN(C(=O)/C(C#N)=C/c2ccc(F)cc2)CC1.Cl | 6.63
COc1ccc(CN2CCCC(C(=O)Nc3cccc(-n4cccn4)c3)C2)c(F)c1 (stereo not drawn) | -30.3
CC1CCN(CCCNC(=O)c2ccc3c(=O)n(Cc4ccc(Cl)cc4)c(=S)[nH]c3c2)CC1 | -68.4
CC1(C)Cc2ccccc2-c2nnc(SCc3ccc(C#N)cc3)n21 | -58.9
Cc1cccc(N/C(=N/S(=O)(=O)c2ccccc2)c2ccccc2)n1 | -24.9
Cc1cc(C)c(C)c(S(=O)(=O)Nc2ccccc2C(=O)NCCCN2CCOCC2)c1C | -88.5
O=C(NCCNc1ccc(Cl)cc1[N+](=O)[O-])c1ccccc1F | 3.81
CCN1CCN(CCC(=O)Nc2ccccc2)CC1 | 8.58
O=C(NCc1cccnc1)c1ccc(Br)s1 | -16.9
COC(=O)N/N=C/c1ccc(-c2ccc(C)c(Cl)c2)o1 | -6.4
Cn1c(SCC(=O)c2ccccc2)nnc1-c1cnccn1 | 6.47
COC(=O)CSc1nc2c(c(=O)n(C)c(=O)n2C)n1CCC(C)C | -5.54
COc1ccc(N=Cc2c(O)n(-c3ccc(OC)cc3)c(=O)c3ccccc23)cc1 | 15.2
O=C(COC(=O)c1ccncc1)Nc1cc(Cl)ccc1Cl | 6.07

SMILES | hERG current change (%, negative = inhibition) at 10uM [%]
CC(C)c1ccc(NC(=O)C2CCC(CNC(=O)[C@@H]3Cc4ccccc4CN3)CC2)cc1 (stereo partly drawn) | 9.65
CCN1CCN(Cc2nc3ccc([N+](=O)[O-])cc3c(=O)n2-c2ccc(OC)cc2OC)CC1 | -52
CNC(=S)N/N=C/C1=CCC2CC1C2(C)C (stereo not drawn) | -3.84
COc1cccc(OCC(O)CN2CCN(C(c3ccccc3)c3ccccc3)CC2)c1.Cl (stereo not drawn) | -43.6
Cl.O=S(=O)(c1ccc2ccccc2c1)N(CC(O)CN1CCOCC1)c1ccccc1 (stereo not drawn) | -47.9
COc1ccc(C(=O)Nc2cccc3ccccc23)cc1 | 1.02
CCCCCn1cnnc1SCC(=O)c1ccc2c(c1)OCO2 | -27.9
Cl.O=C(c1ccco1)N1CCN(CCOCCOc2cccc3ccccc23)CC1 | -62.5
Cc1n[nH]c(C)c1S(=O)(=O)N1CCC(C(=O)N2CCn3c2nc2ccccc23)CC1 | -3.79
O=C(/C=C/c1ccccc1)OCc1cnc(Cl)s1 | -6.4
Cl.O=C(CCN1CCOCC1)Nc1ccc(Cl)cc1 | 6.33
CC(C)OCCCn1c(=N)c(C(N)=S)cc2c(=O)n3ccccc3nc21 | -81.5
O=c1c2ccccc2nc(/C=C/c2ccc(Br)cc2)n1CCCO | 0.999
Cc1ccc(C(=O)N/C(=C\c2ccc(-c3ccccc3[N+](=O)[O-])o2)C(=O)NCCCN(C)C)cc1 | -74.5
Cc1cccc(C(=O)NCCCN(C)CCCNC(=O)c2cccc(C)c2)c1 | -52.2
Cc1cc(C)nc(NS(=O)(=O)c2ccc(N)cc2)n1 | 12
Cc1ccc(-n2c(-c3ccccc3)c[n+]3c2CCc2ccccc2-3)c(C)c1.[Br-] | -93
Cc1c(Cl)cccc1NC(=O)C1CCCN(S(C)(=O)=O)C1 (stereo not drawn) | 22
O=C(Nc1cccc(S(=O)(=O)N2CCOCC2)c1)C1=NN(c2ccccc2)C(=O)CC1 | -42.9
Cc1c(C)n(C)c2ccc(C(=O)NCCCN3CCN(c4ccccc4F)CC3)cc12 | -54.2
CC(=O)c1ccccc1OCCCN1CCCCC1.O=C(O)C(=O)O | -31.8
